The target of experiment [1] is rat Adrenergic Receptor, Alpha 2 (Adra2), Non-selective Binding, Adra2a (gene 25083) (UniProt P22909). Kind of experiment: NVS_GPCR_rAdra2_NonSelective: NovaScreen (NVS) G Protein-Coupled Receptor Assay for rat Adrenergic Receptor, Alpha 2 (Adra2), Non-selective Binding (AID 2283299). In outline: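 Rat cortical membranes, radioligand competitive displacement read by filter-based scintillation counting 1.25 hours after dosing. Primary screen in duplicate at 25 uM; actives followed up in concentration series.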

The target of experiment [2] is Adra2b (gene 24174) (UniProt P19328). As to the kind of experiment: NVS_GPCR_rmAdra2B: NovaScreen (NVS) G Protein-Coupled Receptor Assay for hybird cells Adrenergic, Alpha 2B Receptor (Adra2B) (AID 2283306). The method in brief:
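Radioligand filter-binding assay on membrane proteins from neuroglioma/blastoma hybrid cells (rodent), 1 h after dosing; scintillation counting, loss of signal vs DMSO. Primary screen in duplicate at 25 uM, actives then run in concentration series.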

Experiment [3] addresses rat Opioid Receptor, Non-selective Sodium (Na+) Binding, Oprm1 (gene 25601) (UniProt P33535). As to the kind of experiment: NVS_GPCR_rOpiate_NonSelectiveNa: NovaScreen (NVS) G Protein-Coupled Receptor Assay for rat Opioid Receptor, Non-selective Sodium (Na+) Binding (AID 2283311). In outline: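 Rat forebrain membranes, radioligand displacement with filter scintillation counting, 1.5 h incubation. Screened in duplicate at 25 µM; hits then run in concentration-response up to 50 µM; loss of binding fitted versus DMSO.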

Experiment [4] deals with rat Gamma-Aminobutyric Acid Type B Receptor (GABBR), Gabbr1 (gene 81657) (UniProt Q9Z0U4). As to the kind of experiment: NVS_GPCR_rGABBR: NovaScreen (NVS) G Protein-Coupled Receptor Assay for rat Gamma-Aminobutyric Acid Type B Receptor (GABBR) (AID 2283301). The protocol: (§1) NVS_GPCR_rGABBR is a biochemical, single-readout assay that uses extracted gene-proteins from Rat cortical membranes in a tissue-based cell-free assay. Measurements were taken 1 hour after chemical dosing in a 96-well plate.NVS_GPCR_rGABBR is one of one assay component(s) measured or calculated from the NVS_GPCR_rGABBR assay. It is designed to make measurements of radioligand binding, a form of binding reporter, as detected with scintillation counting signals by Filter-based radiodetection technology.Data from the assay component NVS_GPCR_rGABBR was analyzed into 1 assay endpoint. This assay endpoint, NVS_GPCR_rGABBR, was analyzed in the positive analysis fitting direction relative to DMSO as the negative control and baseline of activity. Using a type of binding reporter, loss-of-signal activity can be used to understand changes in the binding as they relate to the gene Gabbr1. Furthermore, this assay endpoint can be referred to as a primary readout, because the performed assay has only produced 1 assay endpoint. To generalize the intended target to other relatable targets, this assay endpoint is annotated to the gpcr intended target family, where the subfamily is metabotropic glutamate receptor.
(§2) Binding assays used specific radioligands (tritiated, iodinated) with non-radioactive competitive displacement ligands in agonist or antagonist protocols (as indicated) and various reference compounds and inhibitors to titrate specific binding to receptors and transporters. Most enzyme assays (CYPs, kinases, phosphatases, proteases, HDACs) used recombinant protein and specific substrates (fluorescence mostly, some colorimetric and radioactive) and inhibitors, followed by a biochemical separation of substrate and product. All assays for the biochemical HTS were initially run in duplicate at a single concentration (10 uM for CYP450 assays and 25 uM for all others). Assay-chemical combinations meeting a pre-defined threshold (e.g., 30% inhibition and other criteria defined below) were then run in singleton concentration-response format with maximum concentration of 20 uM for CYPs and 50 uM for all others. Each assay was run with positive and negative controls, and concurrent controls on every plate. The follow-up (secondary) screen tested active chemical-pairs in concentration series, as well as a few additional assays not tested in the primary screen, some selected negative inactives, and several cases re-run in the concentration series for confirmatory purposes.

In experiment [5] the target is rat Histamine Receptor (H3), Hrh3 (gene 85268) (UniProt Q9QYN8). Kind of experiment: NVS_GPCR_rH3: NovaScreen (NVS) G Protein-Coupled Receptor Assay for rat Histamine Receptor (H3) (AID 2283303). The method in brief:
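Rat forebrain membranes incubated 1 h with compound; radioligand displacement measured by filter-based scintillation counting. Single-concentration duplicates at 25 µM, then concentration-response up to 50 µM, relative to DMSO.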

Experiment [6] concerns the target rat Adrenergic Receptor, Beta (Adrb), Non-selective Binding, Adrb1 (gene 24925) (UniProt P18090). Kind of experiment: NVS_GPCR_rAdrb_NonSelective: NovaScreen (NVS) G Protein-Coupled Receptor Assay for rat Adrenergic Receptor, Beta (Adrb), Non-selective Binding (AID 2283298). In outline: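 Non-selective beta-adrenergic radioligand binding in rat cortical membranes, 1 h incubation, filter-based scintillation read-out. Primary screen 25 uM in duplicate; hits retested in concentration-response up to 50 uM, DMSO baseline.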

The target of experiment [7] is Metabotropic glutamate receptor 1 (Rattus norvegicus) (UniProt P23385). Kind of experiment: NVS_GPCR_rmMGluR1: NovaScreen (NVS) G Protein-Coupled Receptor Assay for rat Glutamate Metabotropic Receptor 1 (MGluR1) (AID 2283305). The method in brief:
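Rat cerebellum membrane preparation, radioligand displacement binding read by filter-based scintillation counting 1 hour after dosing. Initial duplicate single-point screen at 25 uM, then concentration-response up to 50 uM; loss of signal versus DMSO baseline scored.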

The target of experiment [8] is rat Neurokinin-3 Receptor (NK3), Tacr3 (gene 24808) (UniProt P16177). Kind of experiment: NVS_GPCR_rNK3: NovaScreen (NVS) G Protein-Coupled Receptor Assay for rat Neurokinin-3 Receptor (NK3) (AID 2283310). The protocol:
as §1, with “NVS_GPCR_rNK3” for “NVS_GPCR_rGABBR”, “2 hours” for “1 hour”, “48-well plate.NVS_GPCR_rNK3” for “96-well plate.NVS_GPCR_rGABBR”, “NVS_GPCR_rNK3,” for “NVS_GPCR_rGABBR,”, “Tacr3.” for “Gabbr1.”, “rhodopsin-like” for “metabotropic glutamate”
as §2

Experiment [9] addresses rat Neurokinin-1 Receptor (NK1), Tacr1 (gene 24807) (UniProt P14600). Kind of experiment: NVS_GPCR_rNK1: NovaScreen (NVS) G Protein-Coupled Receptor Assay for rat Neurokinin-1 Receptor (NK1) (AID 2283309). In outline: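 Rat submaxillary gland membranes; radioligand displacement read by filter-based scintillation counting after 1 h. Primary screen in duplicate at 25 uM; actives retested in concentration series; loss of binding fitted versus DMSO.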

In experiment [10] the target is rat Glutamate Metabotropic Receptor 5 (MGluR5), Grm5 (gene 24418) (UniProt P31424). As to the kind of experiment: NVS_GPCR_rmMGluR5: NovaScreen (NVS) G Protein-Coupled Receptor Assay for rat Glutamate Metabotropic Receptor 5 (MGluR5) (AID 2283307). The protocol:
NVS_GPCR_rmMGluR5 is a biochemical, single-readout assay that uses extracted gene-proteins from Rat whole brain in a tissue-based cell-free assay. Measurements were taken 1.5 hours after chemical dosing in a 48-well plate.NVS_GPCR_rmMGluR5 is one of one assay component(s) measured or calculated from the NVS_GPCR_rmMGluR5 assay. It is designed to make measurements of radioligand binding, a form of binding reporter, as detected with scintillation counting signals by Filter-based radiodetection technology.Data from the assay component NVS_GPCR_rmMGluR5 was analyzed into 1 assay endpoint. This assay endpoint, NVS_GPCR_rmMGluR5, was analyzed in the positive analysis fitting direction relative to DMSO as the negative control and baseline of activity. Using a type of binding reporter, loss-of-signal activity can be used to understand changes in the binding as they relate to the gene Grm5. Furthermore, this assay endpoint can be referred to as a primary readout, because the performed assay has only produced 1 assay endpoint. To generalize the intended target to other relatable targets, this assay endpoint is annotated to the gpcr intended target family, where the subfamily is metabotropic glutamate receptor. […]

Structures are written as SMILES. Inconclusive results are not listed. Calls of active or inactive are those of the source. Rule for the calls: active = hit-call score of the fitted dose curve at least 0.9, where 1 is the maximum; inconclusive = response in the unintended direction; inactive = score below 0.9.

Chain of rat Adrenergic Receptor, Beta (Adrb), Non-selective Binding, Adrb1 (gene 24925) (P18090 whole entry, looked up): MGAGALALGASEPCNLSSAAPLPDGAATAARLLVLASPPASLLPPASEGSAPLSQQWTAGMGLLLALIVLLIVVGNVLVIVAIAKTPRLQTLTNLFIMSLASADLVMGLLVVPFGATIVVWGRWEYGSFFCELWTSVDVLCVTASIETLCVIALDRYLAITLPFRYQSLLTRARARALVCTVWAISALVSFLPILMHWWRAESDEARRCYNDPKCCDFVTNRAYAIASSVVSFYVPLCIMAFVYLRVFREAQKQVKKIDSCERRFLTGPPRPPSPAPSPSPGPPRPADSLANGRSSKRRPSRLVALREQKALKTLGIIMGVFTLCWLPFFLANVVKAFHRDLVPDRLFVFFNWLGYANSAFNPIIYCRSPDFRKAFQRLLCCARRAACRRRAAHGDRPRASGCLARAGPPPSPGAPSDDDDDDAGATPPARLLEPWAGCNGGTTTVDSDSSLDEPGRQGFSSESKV
Chain of rat Opioid Receptor, Non-selective Sodium (Na+) Binding, Oprm1 (gene 25601) (P33535 whole entry, looked up): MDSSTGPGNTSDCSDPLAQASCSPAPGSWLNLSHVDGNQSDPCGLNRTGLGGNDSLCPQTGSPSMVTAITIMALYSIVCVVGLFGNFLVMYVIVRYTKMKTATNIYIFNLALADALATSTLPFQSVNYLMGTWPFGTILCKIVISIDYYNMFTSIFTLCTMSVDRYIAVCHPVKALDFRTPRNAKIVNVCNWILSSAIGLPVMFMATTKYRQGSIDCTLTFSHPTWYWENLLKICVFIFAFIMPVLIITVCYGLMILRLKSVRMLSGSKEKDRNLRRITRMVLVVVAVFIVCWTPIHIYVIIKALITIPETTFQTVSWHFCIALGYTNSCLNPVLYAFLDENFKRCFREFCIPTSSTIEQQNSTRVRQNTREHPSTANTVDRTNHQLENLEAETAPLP
Chain of Adra2b (gene 24174) (P19328 whole entry, looked up): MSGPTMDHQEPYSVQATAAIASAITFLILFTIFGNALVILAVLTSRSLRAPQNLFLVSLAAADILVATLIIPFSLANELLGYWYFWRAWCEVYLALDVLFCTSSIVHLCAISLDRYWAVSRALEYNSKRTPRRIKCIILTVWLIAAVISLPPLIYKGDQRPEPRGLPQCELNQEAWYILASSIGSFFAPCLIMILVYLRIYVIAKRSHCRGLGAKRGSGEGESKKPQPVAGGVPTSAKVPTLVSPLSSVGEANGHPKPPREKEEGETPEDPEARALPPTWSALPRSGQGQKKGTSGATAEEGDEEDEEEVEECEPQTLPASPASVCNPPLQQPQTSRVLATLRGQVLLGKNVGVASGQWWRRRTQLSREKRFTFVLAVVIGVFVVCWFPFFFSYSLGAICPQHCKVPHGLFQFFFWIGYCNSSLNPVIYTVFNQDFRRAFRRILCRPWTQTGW
Chain of rat Neurokinin-1 Receptor (NK1), Tacr1 (gene 24807) (P14600 whole entry, looked up): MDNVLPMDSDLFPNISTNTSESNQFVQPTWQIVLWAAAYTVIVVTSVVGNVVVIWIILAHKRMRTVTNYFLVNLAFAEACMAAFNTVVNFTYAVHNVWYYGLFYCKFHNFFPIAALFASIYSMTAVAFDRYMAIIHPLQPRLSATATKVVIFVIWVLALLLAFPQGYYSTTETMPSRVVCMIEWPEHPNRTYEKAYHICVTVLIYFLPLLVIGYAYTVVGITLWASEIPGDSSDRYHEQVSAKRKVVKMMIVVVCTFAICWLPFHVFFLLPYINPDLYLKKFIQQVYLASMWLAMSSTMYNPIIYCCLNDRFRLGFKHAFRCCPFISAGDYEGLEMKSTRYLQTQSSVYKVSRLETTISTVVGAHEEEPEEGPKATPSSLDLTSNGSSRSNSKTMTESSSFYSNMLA
Chain of rat Neurokinin-3 Receptor (NK3), Tacr3 (gene 24808) (P16177 whole entry, looked up): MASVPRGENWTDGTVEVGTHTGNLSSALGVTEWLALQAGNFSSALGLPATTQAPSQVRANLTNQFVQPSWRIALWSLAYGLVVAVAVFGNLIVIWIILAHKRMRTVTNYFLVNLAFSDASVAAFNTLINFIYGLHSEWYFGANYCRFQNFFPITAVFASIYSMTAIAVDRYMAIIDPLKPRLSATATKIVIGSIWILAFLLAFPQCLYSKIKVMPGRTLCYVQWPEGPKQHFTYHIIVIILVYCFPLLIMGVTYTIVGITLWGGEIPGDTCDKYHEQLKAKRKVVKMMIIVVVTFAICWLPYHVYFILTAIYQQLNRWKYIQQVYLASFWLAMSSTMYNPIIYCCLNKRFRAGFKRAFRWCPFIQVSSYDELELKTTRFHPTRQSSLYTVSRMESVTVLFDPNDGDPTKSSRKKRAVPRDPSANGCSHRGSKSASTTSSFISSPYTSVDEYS
Chain of rat Gamma-Aminobutyric Acid Type B Receptor (GABBR), Gabbr1 (gene 81657) (Q9Z0U4 whole entry, looked up): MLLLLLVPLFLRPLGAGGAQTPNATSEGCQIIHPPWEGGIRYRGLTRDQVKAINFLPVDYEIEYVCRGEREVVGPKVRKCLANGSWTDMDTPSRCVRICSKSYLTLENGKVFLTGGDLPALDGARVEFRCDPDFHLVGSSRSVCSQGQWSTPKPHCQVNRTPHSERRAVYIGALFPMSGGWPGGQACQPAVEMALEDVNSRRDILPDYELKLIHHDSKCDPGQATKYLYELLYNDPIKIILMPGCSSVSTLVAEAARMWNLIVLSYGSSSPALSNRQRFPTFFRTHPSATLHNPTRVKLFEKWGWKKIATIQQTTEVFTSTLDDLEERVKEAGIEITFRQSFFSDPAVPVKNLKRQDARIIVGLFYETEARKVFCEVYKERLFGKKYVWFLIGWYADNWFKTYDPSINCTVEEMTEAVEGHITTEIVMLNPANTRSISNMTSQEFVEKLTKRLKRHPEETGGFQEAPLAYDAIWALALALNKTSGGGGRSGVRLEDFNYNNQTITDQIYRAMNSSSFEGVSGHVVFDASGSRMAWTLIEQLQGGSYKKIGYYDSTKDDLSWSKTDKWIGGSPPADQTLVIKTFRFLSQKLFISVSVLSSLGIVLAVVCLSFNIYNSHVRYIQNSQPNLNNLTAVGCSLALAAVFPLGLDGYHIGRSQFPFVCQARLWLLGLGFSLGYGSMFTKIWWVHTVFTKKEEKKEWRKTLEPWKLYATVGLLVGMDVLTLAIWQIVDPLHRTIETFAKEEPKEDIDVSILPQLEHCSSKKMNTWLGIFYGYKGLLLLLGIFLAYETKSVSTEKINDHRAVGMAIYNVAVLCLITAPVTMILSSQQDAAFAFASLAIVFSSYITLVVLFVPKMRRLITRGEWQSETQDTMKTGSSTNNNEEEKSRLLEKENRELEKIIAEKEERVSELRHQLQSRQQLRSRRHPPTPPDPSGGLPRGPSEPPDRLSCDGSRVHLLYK
Chain of rat Adrenergic Receptor, Alpha 2 (Adra2), Non-selective Binding, Adra2a (gene 25083) (P22909 whole entry, looked up): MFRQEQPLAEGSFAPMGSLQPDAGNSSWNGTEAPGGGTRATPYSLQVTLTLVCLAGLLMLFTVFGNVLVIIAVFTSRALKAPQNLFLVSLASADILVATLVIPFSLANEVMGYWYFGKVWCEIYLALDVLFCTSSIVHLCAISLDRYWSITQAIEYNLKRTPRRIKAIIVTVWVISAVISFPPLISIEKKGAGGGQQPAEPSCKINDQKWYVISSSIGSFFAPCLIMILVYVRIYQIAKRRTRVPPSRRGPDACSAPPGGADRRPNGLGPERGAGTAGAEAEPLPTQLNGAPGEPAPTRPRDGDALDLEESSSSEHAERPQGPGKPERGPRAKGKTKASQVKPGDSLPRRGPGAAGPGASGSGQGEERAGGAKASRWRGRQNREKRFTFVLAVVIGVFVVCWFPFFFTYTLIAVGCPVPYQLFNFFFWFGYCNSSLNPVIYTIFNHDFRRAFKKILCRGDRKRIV
Chain of Metabotropic glutamate receptor 1 (Rattus norvegicus) (P23385 whole entry, looked up): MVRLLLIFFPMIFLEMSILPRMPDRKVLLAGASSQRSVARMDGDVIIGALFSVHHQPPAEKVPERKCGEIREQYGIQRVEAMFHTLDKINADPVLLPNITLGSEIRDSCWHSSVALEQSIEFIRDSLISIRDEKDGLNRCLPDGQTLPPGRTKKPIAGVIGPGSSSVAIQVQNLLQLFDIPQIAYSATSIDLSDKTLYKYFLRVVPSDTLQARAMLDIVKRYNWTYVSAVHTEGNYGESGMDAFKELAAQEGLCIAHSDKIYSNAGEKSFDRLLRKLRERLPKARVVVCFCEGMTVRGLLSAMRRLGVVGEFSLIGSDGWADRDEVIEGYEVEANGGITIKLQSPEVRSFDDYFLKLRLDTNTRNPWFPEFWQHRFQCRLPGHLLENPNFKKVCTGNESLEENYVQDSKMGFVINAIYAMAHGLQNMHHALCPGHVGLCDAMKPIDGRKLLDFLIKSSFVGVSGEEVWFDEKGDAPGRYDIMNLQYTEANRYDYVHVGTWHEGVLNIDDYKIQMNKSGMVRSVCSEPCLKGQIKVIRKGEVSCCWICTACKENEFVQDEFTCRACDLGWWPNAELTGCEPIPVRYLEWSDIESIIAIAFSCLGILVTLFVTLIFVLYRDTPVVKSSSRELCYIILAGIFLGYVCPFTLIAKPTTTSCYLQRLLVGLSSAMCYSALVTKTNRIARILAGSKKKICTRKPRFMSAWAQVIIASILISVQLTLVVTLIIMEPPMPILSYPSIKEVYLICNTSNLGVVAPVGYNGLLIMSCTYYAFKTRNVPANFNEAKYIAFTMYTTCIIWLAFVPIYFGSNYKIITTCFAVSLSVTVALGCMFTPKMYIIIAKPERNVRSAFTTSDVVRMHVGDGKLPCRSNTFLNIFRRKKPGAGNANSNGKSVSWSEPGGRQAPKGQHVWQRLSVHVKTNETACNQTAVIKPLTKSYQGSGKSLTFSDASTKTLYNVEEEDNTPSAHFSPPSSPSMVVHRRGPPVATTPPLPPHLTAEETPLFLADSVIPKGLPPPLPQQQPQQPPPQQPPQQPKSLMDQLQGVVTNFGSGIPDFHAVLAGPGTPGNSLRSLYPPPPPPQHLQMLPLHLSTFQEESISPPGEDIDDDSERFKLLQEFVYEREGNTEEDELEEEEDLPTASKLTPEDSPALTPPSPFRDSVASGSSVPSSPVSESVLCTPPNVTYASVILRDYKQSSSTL

For the molecule `O=C(O)c1ccc2c(c1)nc(C(=O)NC1CCN(C3CC3)CC1)n2Cc1cc(-c2ccc(Cl)s2)on1`, the AC50 (as a rule, the midpoint of the concentration-response curve, whichever way the signal moves) in experiment [1] was 3.26 µM (active); in experiment [2], 0.395 µM (active).
As to `C=CCc1cc(S(=O)(=O)c2ccc(O)c(CC=C)c2)ccc1O`, in experiment [3], the half-maximal activity concentration (AC50) is 16.1 µM (active).
`OC(Cn1cncn1)(Cn1cncn1)c1ccc(F)cc1F`: the result in experiment [3] was inactive.
As to `NC(=O)N1c2ccccc2C=Cc2ccccc21`, the molecule was classed as inactive in [4].
As to `COc1cc(C(C)C)c2c(c1)S(=O)(=O)N(COc1cc(=O)n3cccc(OCCN4CCCCC4)c3n1)C2=O`, the AC50 was 4.16 µM (active) in [1], 2.98 µM (active) in experiment [2] and 8.62 µM (active) in [3].
Regarding `CCN(CC)C(=S)SSC(=S)N(CC)CC`, the AC50 in experiment [5] is 16.2 µM (active). The result in experiment [3] was inactive.
For the molecule `CCCCCCCC1CCC(=O)O1` (stereo unspecified), in [6], the call was inactive.
In the case of `CCCCCCCCCC`, the result in [4], in experiment [7], in experiment [2] and in [8] was inactive.
Take `CCCOc1ccc(S(=O)(=O)N2CCN(CC)CC2)cc1-c1nc2c(CC)n(Cc3ccccn3)nc2c(=O)[nH]1`: in experiment [9], the AC50 is 12.6 µM (active).
In the case of `S=P(N1CC1)(N1CC1)N1CC1`, in experiment [1], the molecule was called inactive.
In the case of `OCC(CO)(CO)CO`, the result in experiment [8] was inactive.
Consider `OCCOCCOCCO`, for which the call in [6] was inactive.
`CCCCCCCC/C=C\CCCCCCCC(=O)OC[C@@H](O)[C@H]1OC[C@H](O)[C@H]1O`: the molecule was classed as inactive in experiment [2].
As for `CC[C@H](C)C(=O)O[C@H]1C[C@H](O)C=C2C=C[C@H](C)[C@H](CC[C@@H](O)C[C@@H](O)CC(=O)O)[C@H]21`, in experiment [10], the call was inactive.
For `CCCCCCCCN(C)C`, the result in experiment [1] and in experiment [2] was inactive.
Take `c1ccc(C(O[C@@H]2CCCN(CCc3ccc4c(c3)OCO4)C2)c2ccccc2)cc1`: the results for the AC50 in experiment [1], in experiment [2] and in experiment [3] were 19.5 µM (active), 7.75 µM (active) and 6.18 µM (active), respectively. In addition, the outcome in experiment [4] was inactive.
Consider `Cc1nccn1-c1ccc(Sc2cccc(C3(C(N)=O)CCOCC3)c2)cc1`, for which the AC50 in experiment [1] was 11.1 µM (active); in experiment [5], 25 µM (active); in [2] it was 8.46 µM (active); in experiment [9] it was 25 µM (active). For the same molecule, the molecule was classed as inactive in experiment [3].
As to `CCCCN1C(=O)[C@@H]([C@H](O)C2CCCCC2)NC(=O)C12CCN(Cc1ccc(Oc3ccc(C(=O)O)cc3)cc1)CC2`, the AC50 in experiment [7] is 9.81 µM (active). Also, in experiment [8], the molecule was called inactive.
For `CCn1nc(C)c2c1C(=O)NCC(c1ccc(O)cc1)=N2`, the molecule was classed as inactive in [6], in experiment [1], in [9] and in [8].
With `O=c1[nH]cnc2c1ncn2[C@H]1CC[C@@H](CO)O1`, the result in experiment [4] was inactive.
Same read-out and setting: the result for `CCCC(CCC)C(=O)O` reads “inactive”.
Take `NC(=O)NN=Cc1ccc([N+](=O)[O-])o1`: the call in experiment [6] was inactive.
